Screening results deposited in PubChem by several laboratories.
This is a sample that favours compounds with a hit; in the whole collection about 5.3% have one here.
PostGolgi ctrl = growth of the yeast control strain, post-Golgi counter-screen; 98,000 compounds, 5% hits; efflux-deficient yeast background strain, growth absorbance A615, 16 h; inhibition, % at 10 µM
Measles CPE = protection of cells from measles virus. Measles virus-infected cells, CPE protection, absorbance. protection (pct of control), % at 4 µM. 140,000 compounds, 1.5% hits; in the data active means protection mostly above about 24%, no sharp cut-off; inactive means mostly below about 26%
MT1-MMP txn act = MT1-MMP promoter transcription activation; HT1080 MT1-MMP promoter luciferase reporter, luminescence, overnight; stronger effect = higher value; activation factor at 10 µM; 86,000 compounds, 0.16% hits; AID 750;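 active means activation factor of at least 2 for MT1-MMP transcription at 10 µM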
PostGolgi yeast = growth inhibition of a yeast mutant, post-Golgi transport screen; inhibition, % at 10 µM; 98,000 compounds, 0.9% hits; post-Golgi transport phenotypic cell assay; AID 739;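 further: yeast cells grown in 1536-well plates; yeast grown about 18 h at 30C before absorbance read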
Starred values were filed as active, the others as inactive; nt = not tested or not shown. Unless noted, no stated cut-off is given here; in the data, active means inhibition above about 30%; inactive means the rest.

SMILES	PostGolgi ctrl	Measles CPE	MT1-MMP txn act	PostGolgi yeast
O=c1[nH]c(SCc2ccccc2Cl)nc2c1cnn2-c1ccccc1	42*	18	1.1	-13
O=c1c2ccccc2nc(SCc2cn3ccsc3n2)n1-c1ccc(F)cc1	52*	25	1	-2
CCCOC1OC(=O)c2c1ccc(OC)c2OC (centres undefined)	nt	9	nt	nt
Cc1ccc(/C=C/C(=O)Nc2sc3c(c2C#N)CCCC3)o1	nt	17	nt	nt
CCOC(=O)Cn1c(C)cc(=O)c2cccc(C)c21	-7	2	1.1	2
N/C(=N\OC(=O)CCCN1C(=O)c2ccccc2C1=O)c1ccc(Cl)cc1	9	41*	nt	-1
O=C(COC(=O)/C=C/c1ccc(Cl)cc1)NCCc1ccccc1	nt	11	nt	nt
Cc1ccc(OCCN2CCN(C(=O)CCC(=O)Nc3nnc(C(C)C)s3)CC2)cc1	40*	10	1.2	-3
COc1cccc(N2CCN(c3ncnc4c3[nH]c3ccc(F)cc34)CC2C)c1 (centres undefined)	96*	6	0.3	66*
CCCSc1nsc(NC(=O)C(c2ccccc2)c2ccccc2)n1	35*	2	nt	16
O=C(NCc1ccco1)c1cccn2c(=O)c3cc4ccccc4cc3nc12	12	7	1.5	-15
CCN(CC)C(=O)N1c2ccccc2C=Cc2ccccc21	26	57*	1.2	1
Cc1ccc(C)c(NC(=O)C2=CCN(S(=O)(=O)c3ccc(F)cc3)CC2)c1	nt	7	nt	nt
Cc1ccc(NC(=O)COC(=O)/C=C/c2c(C)nn(-c3ccc(F)cc3)c2Cl)cc1F	nt	8	nt	nt
CCOC(=O)N1CCN(C(=O)CSCC(=O)Nc2nc(-c3ccc(-c4ccccc4)cc3)cs2)CC1	27	44*	nt	6
CCn1c(CCNC(=O)c2cccs2)nnc1SCC(=O)Nc1cccc(Cl)c1	nt	24	1.1	nt
Cc1ccc(Nc2nnc(-c3ccncc3)s2)c(Br)c1	nt	2	nt	nt
CS(=O)(=O)N1CCc2cc(-c3csc(NC(=O)C(c4ccccc4)c4ccccc4)n3)ccc21	2	6	1	1
Cc1ccc(CNC(=O)C2CCN(S(=O)(=O)c3c(C)noc3/C=C/c3ccco3)CC2)cc1	33*	20	nt	-9
CCCCN=c1scc(-c2ccc3c(c2)NC(=O)CO3)n1N=C1CCCC1	65*	9	nt	3
N#Cc1c(N)c(C#N)c(-c2ccc3c(c2)OCO3)c2c1CCCC2	19	4	1.1	6
COc1ccc(NC(=O)N(C2CCCCC2)C(C)c2ccco2)c(OC)c1 (centres undefined)	18	19	1.2	-8
CCN=C1SC(C(=O)Nc2cccc(Br)c2)CC(=O)N1CC (centres undefined)	nt	12	nt	nt
COC(=O)c1cc(NC(=O)Nc2cccc(Cl)c2)ccc1Cl	41*	4	nt	25
CCCC/C=C/C(NC(=O)Oc1cccc(C(F)(F)F)c1)c1ccccc1 (centres undefined)	nt	nt	1.2	nt
SMILES	PostGolgi ctrl	Measles CPE	MT1-MMP txn act	PostGolgi yeast
CCOC(=O)c1c(C)oc2c1c(C(c1cccnc1)N1CCOCC1)c(O)c1ccccc12 (centres undefined)	37*	4	nt	-2
Cc1cc2ncn(CC(O)COc3cccc(C(=O)O)c3)c2cc1C (centres undefined)	-7	34	1.1	35*
N#Cc1nc(COc2ccccc2)oc1N1CCN(Cc2ccccc2)CC1	6	2	1.2	-5
CCOc1cc(C(=O)N/N=C\c2cn(CC)nc2C)cc(OCC)c1OCC	nt	2	nt	nt
CN1CCN(c2ccccc2NC(=O)c2cc3ccccc3o2)CC1	6	2	1.3	8
O=C(CCc1ccccc1)Nc1cc(Cl)ccc1O	13	36*	nt	21
CCN(CC)C(=O)CN1C(=O)COCC1=O	9	3	1	2
N#CC1=C(N)C(C#N)(C#N)C(c2cccnc2)C2CC(c3ccccc3)CC=C12 (centres undefined)	14	9	1.5	71*
Cc1ccc(CN2CC(C(=O)Nc3ccc(S(=O)(=O)Nc4cc(C)nc(C)n4)cc3)CC2=O)cc1 (centres undefined)	33*	19	1.1	-20
Cc1c(NC(=O)c2noc(C(C)C)c2[N+](=O)[O-])c(=O)n(-c2ccccc2)n1C	3	29*	nt	-4
CCNC(=O)NC(=O)C(C)Sc1nc2ccccc2n1CC(C)C (centres undefined)	32*	3	1.2	-3
C=CCn1c(SCC(N)=O)nnc1-c1cccc(Br)c1	18	35*	1.2	-6
COc1ccccc1-n1c(=O)oc2ccc(Cl)cc2c1=O	60*	14	1.3	13
CCOC(=O)c1oc2ccc(S(=O)(=O)n3nc(-c4ccc(C)cc4)cc3N)cc2c1C	32*	3	nt	10
Cc1ccccc1NC1=C(C(=O)c2ccccc2)N(C)S(=O)(=O)c2ccccc21	21	3	nt	13
CN1CCC(=NNC(=O)C(=O)NC2CCCC2)CC1	9	56*	1	-1
COC(=O)c1ccccc1NC(=O)c1ccc(COc2cc(C)cc(C)c2)o1	31*	20	nt	9
COc1ccc(-c2nnc(SCc3nc4ccccc4s3)n2C(C)C)cc1	30*	5	nt	1
Cn1c(NCc2ccco2)nc2c1c(=O)n(Cc1ccc(Br)cc1)c(=O)n2C	32*	11	1.1	-6
CCCc1oc(C(=O)O)cc1CN1CCOCC1	-1	34*	nt	-12
O/N=C/c1cc(Br)ccc1OCc1cccc(F)c1	35*	9	nt	10
COC(=O)CSc1nc(N2CCCCC2)c2c(c1C#N)CCCC2	38*	30	1.2	-5
CCCCc1ccc(-c2ccc(Br)cc2)nc1	nt	13	2*	nt
Cn1c(=O)c(C(=O)COC(=O)c2cc(C(F)(F)F)nc3ccccc23)c(N)n(Cc2ccccc2)c1=O	nt	7	1	nt
CCCN(CCC)c1nc2ccccc2n2c(C)nnc12	45*	44*	1.1	10
SMILES	PostGolgi ctrl	Measles CPE	MT1-MMP txn act	PostGolgi yeast
c1ccc2c(c1)oc1c(Nc3ccc(CN4CCOCC4)cc3)ncnc12	20	10	1.1	56*
CCCCc1ccc(Nc2ncnc3nc[nH]c23)cc1	60*	17	nt	-6
Cc1ccsc1/C=N/NC(=O)c1cc(-c2ccncc2)nc2ccccc12	nt	4	nt	nt
Cc1ccc(-n2ncc3c(SCc4ccccc4)ncnc32)cc1	nt	35*	nt	nt
CCn1c(CCNC(=O)c2cccs2)nnc1SCC(=O)Nc1nc(-c2ccccc2)cs1	nt	34*	1.2	nt
O=C(Nc1sc2c(c1C(=O)NCc1cccnc1)CCCC2)c1ccco1	15	3	1.3	0
CCC1=C2CC[C@H]3C(=O)N(CC(=O)OC)C(=O)[C@H]3[C@H]2[C@@]2(Cc3ccccc3)C(=NCCOC)OC(=O)N2C1=O	nt	nt	1.1	nt
CCOC(=O)COc1ccc2ccccc2c1/C=C/[N+](=O)[O-]	nt	0	nt	nt
